# Screens (PubChem)
# The list is not random: actives were taken first. Their share in the collection is about 6.8%.
# SW480 rereplic – A quantitative high throughput screen for small molecules that induce DNA re-replication in SW480 colon adenocarcinoma cells; hit rate 1.8% among 340,000; Potency, µM (titrated, usually from 46.1 µM), without a hit: top-dose re-replication activation, hits mostly activators; SW480 DNA re-replication, Hoechst DNA content imaging, 48 h; further: % of control where 0% means no effect; nearly all actives have a fitted effect of over 55% in size
#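 Treated cells incubate 48 hr (37 C, 5% CO2), are stained 40 min with Hoechst, and nuclear fluorescence is enumerated; a rise in nuclei with high DNA signal marks re-replication.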
# PTAP TSG101 blk – qHTS Assay for Iinhibitors of HIV-1 Budding by Blocking the Interaction of PTAP/TSG101. Fluorescence polarization, FITC-PTAP peptide / Tsg101 binding. 340,000 tested, under 10 active. Potency, µM (highest dose often 115 µM), for the others: at the top dose activity change, negative = inhibition, usual class: inhibitors; active means well fitted inhibition curve with a large enough effect in the main read-out, with a control signal flat, not every such curve was filed as active; inconclusive means small, poorly fitted or top-dose-only effect, or effect the other way, or a change in a side signal; inactive means no such curve, though single readings can be large or run the other way; further: % of control where 0% means no effect
# Target sequence (Q99816 whole entry, looked up): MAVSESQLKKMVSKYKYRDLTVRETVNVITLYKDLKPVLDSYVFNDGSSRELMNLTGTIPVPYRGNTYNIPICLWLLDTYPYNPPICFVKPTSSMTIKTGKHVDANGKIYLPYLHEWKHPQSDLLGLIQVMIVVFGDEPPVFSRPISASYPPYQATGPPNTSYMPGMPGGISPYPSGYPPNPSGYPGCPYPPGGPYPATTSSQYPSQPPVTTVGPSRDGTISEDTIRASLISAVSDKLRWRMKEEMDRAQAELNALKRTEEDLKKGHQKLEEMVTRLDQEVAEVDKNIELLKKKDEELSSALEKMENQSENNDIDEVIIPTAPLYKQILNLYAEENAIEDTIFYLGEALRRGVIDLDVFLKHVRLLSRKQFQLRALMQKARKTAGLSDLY
#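 FP read-out: FITC-PTAP peptide, 50 nM final, binding Tsg101 binding domain, 10 uM final; 20 min, r.t.; 10 mM HEPES pH 7.5, 0.15 M NaCl, 0.01% Tween 20, 3 mM EDTA, 0.1 mM TCEP.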
# PINK1 modulator – A Quantitative High throughput Screen to Identify Chemical Modulators of PINK1 Expression; hit rate 0.2% among 410,000; Potency, µM (highest dose often 76.6 µM), for inactives: at the top dose activation (PINK1 increase), usual class: activators; AID 624263, 2012; PINK1 immunofluorescence, high-content cytometry, 24 h; active means well fitted activation curve with a large enough effect; inconclusive means small, poorly fitted or top-dose-only effect; cell line not stated here; further: % of control where 0% means no effect; nearly all actives have a fitted effect of over 65% in size
#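 Stable cell line treated 24 h with compounds at 5 concentrations (CCCP controls), then fixed and immunostained for PINK1 plus nuclear and cell stains; PINK1 immunofluorescence quantified by laser-scanning microplate cytometry.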
# KB-V1 MDR tox – qHTS assay for MDR1-selective chemotherapeutics: Primary screen using the drug-selected MDR subline cells KB-V1 | Potency, µM (highest dose often 46.1 µM), most hits filed as cytotoxic | hit rate 3.4% among 400,000 | KB-V1 MDR cells viability, CellTiter-Glo, 72 h | AID 1347076, 2019; further: on the % scale 0 is the no-effect control and ±100 the full control effect; nearly all actives have a fitted effect of over 60% in size
#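 Cytotoxicity via CellTiter-Glo luminescence after 72 h compound exposure at 37 degrees C. Cells: drug-selected KB-V1 line, DMEM phenol-red free plus 10% FBS. Compounds tested at multiple concentrations; normalized data fitted to concentration-effect curves.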
# MCF10A rerep – A quantitative high throughput screen for small molecules that induce DNA re-replication in MCF 10a normal breast cells. AID 624296, 2012. MCF 10A DNA re-replication, Hoechst nuclear intensity, 48 h. Potency, µM (doses to about 46.1 µM), for the others: top-dose activity, positive = re-replication, hits mostly activators. hit rate 2.9% among 350,000; further: % of control where 0% means no effect; nearly all actives have a fitted effect of over 50% in size
# KB-3-1 cytotox – qHTS assay for MDR1-selective chemotherapeutics: Primary screen using the parental adenocarcinoma cell KB-3-1; Potency, µM (titrated, usually from 46.1 µM), usual class: cytotoxic; KB-3-1 viability, CellTiter-Glo ATP luminescence, 72 h; hit rate 1.4% among 400,000; further: on the % scale 0 is the no-effect control and ±100 the full control effect; nearly all actives have a fitted effect of over 60% in size
#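 KB-3-1 cells, DMEM (no phenol red) + 10% FBS; compound by pin transfer, 72 h, 37 °C. Readout: CellTiter-Glo luminescence after 10 min. Data normalized, curve-fitted.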
# Numbers without * were called inactive; i = inactive; ? = inconclusive; . = no result given; [ ] = dose if it differs, or a comment. Unless noted, the call rests on the fitted dose curve; in most records, active means well fitted curve in the direction sought with a large enough effect; inconclusive means small, poorly fitted or top-dose-only effect, or another doubt; inactive means no such curve, though single readings can be large; an effect the other way counts as inactive or inconclusive. Potency means the concentration at half of the fitted maximal effect.
SMILES,SW480 rereplic,PTAP TSG101 blk,PINK1 modulator,KB-V1 MDR tox,MCF10A rerep,KB-3-1 cytotox
COC(=O)[C@@]1(Cc2ccc(OC)cc2)[C@@H]2C(=CC(=O)[C@H]2CC(=O)C(=O)N(C)C)CN1C(=O)c1ccccc1,?,1%,1%,?,?,16µM*
COc1ccc(-c2cc(=O)oc3c(C)c(O)c(CN(C)C)cc23)cc1,12%,-4%,5%[38.3 µM],2.3µM*,13%,i
Cc1ccc(S(=O)(=O)N2CCCN(S(=O)(=O)c3ccc(C)c(C)c3)CC2)cc1C,7%,0%,1%,4.1µM*,17%,i
Cc1ccc(Cn2c(=S)[nH]c3ccc(N4CCOCC4)cc3c2=O)o1,23µM*,-2%,6%,?,?,?
CCSC(=O)N1c2ccc(OC)cc2C=CC1C#N (stereo unspecified),?,-1%,-3%,0.73µM*,1.2µM*,0.65µM*
COc1ccccc1N1CCN(c2nc(-c3ccc(C)cc3)nc3ccccc23)CC1,.,.,4%,i,.,i
COc1ccc(C(=O)Nc2cccc(-c3nnc(-c4ccco4)o3)c2)cc1,0%,-14%,-2%,13µM*,?,?
COc1cccc(NC(=O)C2CCN(c3ccc(Sc4ccc(C)cc4)nn3)CC2)c1,.,.,1%,i,.,i
CCOC(=O)c1scc(-c2ccccc2)c1S(=O)(=O)N1CCN(c2ccccc2OC)CC1,.,.,5%,?,.,i
O=c1cc(CSc2nnc(Nc3ccccc3F)s2)nc2sccn12,?,-1%,-1%,16µM*,?,?
Cc1cccc(OCCn2c(SCC(N)=O)nc3ccccc32)c1,.,.,1%,i,.,i
COc1ccc([N+](=O)[O-])cc1NC(=O)C(C)N1CCCC1 (stereo unspecified),-6%,-2%,1%,i,-5%,i
Cc1ccc(Cn2c(=N)n(CC(=O)c3ccc([N+](=O)[O-])cc3)c3ccccc32)cc1,?,4%,13%,15µM*,9.2µM*,18µM*
C=C(C)C(O)CC/C(C)=C/Cc1c(O)ccc(C(=O)/C=C/c2ccc(O)cc2)c1O (stereo unspecified),?,-2%,0%,i,21µM*,i
O=C(Nc1nc2cc3c(cc2s1)OCCO3)c1ccc([N+](=O)[O-])o1,1.5µM*,-4%,-1%,?,5.2µM*,3.3µM*
CCc1nnc(NC(=O)CSc2nnc(C3CCCCC3)n2-c2cccc(Cl)c2)s1,-10%,-6%,-2%,4.1µM*,21%,i
CSc1ccc(-c2cnc(N3CCC(C(N)=O)CC3)s2)cc1,.,.,.,i,.,i
CS(=O)(=O)N1CCC2(CCCN(C(c3ccccc3)c3ccccc3)C2)CC1,.,.,2%,.,.,.
O=C(N/N=C/c1ccc(-c2ccc([N+](=O)[O-])cc2)o1)c1cccnc1,0%,0%,?,i,-3%,i
Cc1ccc(Cl)cc1NC(=O)c1oc2ccc(S(=O)(=O)N3CCCCC3)cc2c1C,.,.,1%,i,.,i
O=C(CCCN1C(=O)c2cccc3cccc(c23)C1=O)N1CCN(c2ccccc2O)CC1,-38%,-2%,2%,6.5µM*,?,?
CCN(Cc1ccncc1)Cc1ccc2c(c1)CN(C(=O)c1ccc(C)cc1)CCO2,.,.,0%,.,.,.
COc1ccc(CNC(=O)CCc2c(C)nn(-c3ccc(N4CCCC4)nn3)c2C)c(OC)c1,.,.,2%,.,.,.
CCCN(CCC)C(=O)CC(c1ccccc1)c1ccc(C)cc1O (stereo unspecified),3%,.,1%[38.3 µM],7.3µM*,-3%,i
O=S(=O)(c1ccc(F)cc1)N1CCN(C(=S)NC2CC2)CC1,0.58µM*,1%,1%,i,1%,i
SMILES,SW480 rereplic,PTAP TSG101 blk,PINK1 modulator,KB-V1 MDR tox,MCF10A rerep,KB-3-1 cytotox
COc1ccc(C(C)(O)c2nc(-c3ccccc3C)cs2)cc1 (stereo unspecified),.,.,10%,5.2µM*,.,4.6µM*
CCOC(=O)COc1ccc(CC)cc1C(=O)c1ccn2nc(-c3ccc(Cl)cc3)cc2n1,.,.,3%,?,.,i
COc1ccccc1CCn1cnc(C)c1CC(C)C,.,.,-1%,i,.,?
O=C(CSC1=NCCS1)NCc1ccco1,?,-1%,4%,i,23µM*,i
CCN1CCN(c2ccc(NC(=O)c3ccccc3F)cc2Cl)CC1,3%,-6%,0%,i,?,?
Cc1noc(NS(=O)(=O)c2ccc(NC(=O)CSc3nc4c(cc3C#N)CCCC4)cc2)c1C,2%,0%,1%,?,23µM*,i
O=C(Nc1ccc(S(=O)(=O)N2CCc3ccccc32)cc1)c1ccc2c(c1)OCO2,15%,.,5%[38.3 µM],5.2µM*,2%,i
O=C(c1ccc(Cl)c(Cl)c1)N1CCC(=O)N(C(COCc2cccc(Cl)c2)Cc2ccccc2)CC1 (stereo unspecified),?,-4%,2%,i,23µM*,i
CCC(NC(=O)c1cccc(Cn2cc([N+](=O)[O-])cn2)c1)c1ccc(C(C)C)cc1 (stereo unspecified),20%,-5%,-4%[38.3 µM],7.3µM*,26%,?
COc1ccc(S(=O)(=O)n2nc(OC(=O)c3c(-c4ccccc4Cl)noc3C)cc2N)cc1,-4%[9.22 µM],-1%,-1%,i,1.6µM*,?
CCOC(=O)C(=CNc1cc(C)nn1-c1ccccc1)C(=O)OCC,-1%,-1%,-7%[38.3 µM],4.6µM*,-5%,i
Cc1cnc(-n2ncc(C(=O)N(C)C3CCOC3)c2C)nc1-c1ccc(F)cc1 (stereo unspecified),.,.,-1%,.,.,.
CCCCCn1c(CN2CCN(C(=O)OCC)CC2)nc2c1c(=O)n(C)c(=O)n2C,1%,-3%,-5%[38.3 µM],i,-2%,i
CCOC(=O)c1c(NC(=O)c2ccncc2)sc(C)c1C,-23%,-6%,3%,i,5%,i
